KDM5B inhibitor: blocks human KDM5B histone demethylase activity; actives 2.6% (n = 220,000); AID 1347165; KDM5B demethylase, FDH-coupled NADH fluorescence (FDH is formaldehyde dehydrogenase); Potency, µM (series often up to 57.7 µM), actives largely listed as inhibitors; active = well fitted inhibition curve with a large enough effect; also: 0% is about no effect; nearly all actives have a fitted effect of over 70% in size
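Here, H3K4me3 peptide (12.5 µM in substrate mix) is demethylated by KDM5BΔAP, 200 nM final, after 10 min compound exposure. Formaldehyde product is coupled through FDH (0.25 U/mL in mix) to NADH fluorescence; 30-min ΔRFU feeds dose-response curves.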
The depositor's hits bear a star; i = inactive. This excerpt belongs to a sample that is enriched for hits. Potency is read from the fitted curve at half-maximal effect.

SMILES	KDM5B inhibitor
O=C(c1cn(Cc2ccccc2)c2ccccc12)N1CCC1	i
FC(F)(F)CN1C2CCC1CN(c1cnc3ccccc3c1)C2	100µM*
COc1cc2c(cc1OCC1CC1)NC(=O)C21CCN(C(=O)c2ccccc2)CC1	i
CSc1cccc(NC(=O)NC[C@H]2C[C@@H]3CCN2C[C@@H]3CN2CCSCC2)c1	i
CCS(=O)(=O)N1CC(COC)C2(CCNCC2)C1 (stereo unspecified)	i
CC12CCC(O)CC1CCC1[C@@H]2CCC2(C)C(C3=CC(=O)OC3)C(O)CC12O (stereo partly specified)	i
CC(C(=O)c1c[nH]c2ccccc12)N(Cc1ccc(F)cc1)C1CC1 (stereo unspecified)	i
Cc1nc(-c2ccco2)cc([C@H]2CN3CC[C@H]2C[C@@H]3CNC(=O)C2CCCCC2)n1	32µM*
Cc1nc(-c2ccc(N(C)C)cc2)cc([C@H]2CN3CC[C@H]2C[C@@H]3CNC(=O)C(C)(C)C)n1	32µM*
COc1cc2c(cc1OCc1ccccc1)N(C(=O)COc1ccccc1)CC21CCN(C)CC1	i
Cc1oc2cc(OCC(=O)N3CCN(C)CC3)ccc2c(=O)c1-c1ccccc1	i
CC(=O)Nc1ccc(-c2ccc(=O)n3c2[C@@H]2C[C@@H](CN(C(=O)C4CCCCC4)C2)C3)cc1	i
COc1cc2c(cc1-c1cccnc1)NC(=O)C21CCN(C(C)=O)CC1	i
Cc1cc(C)c(NC(=O)c2cn(Cc3ccccc3)nn2)c(C)c1	i
CN1CCC(N2C[C@@H]3C[C@H](C2)c2c(NC(=O)c4ccccn4)ccc(=O)n2C3)CC1	i
COc1ccc2[nH]c(C)c(CCNCc3ccccc3F)c2c1	i
O=C(O)CCC(=O)N1C[C@@H]2C[C@H](C1)c1c(-c3cc4ccccc4s3)ccc(=O)n1C2	i
Cc1nc(-c2ccc(N(C)C)cc2)cc([C@H]2CN3CC[C@H]2C[C@@H]3COC(=O)NC(C)C)n1	28µM*
CN1CCN(C(=O)Cc2c[nH]c3ncc(-c4ccccc4F)cc23)CC1	35µM*
CC(=O)N1C[C@@H]2C[C@H](C1)c1ccc(NC(=O)Nc3ccccc3)c(=O)n1C2	28µM*
O=[S+]1([O-])NC2(CCN(Cc3ccncc3)C2)COc2ccncc21 (stereo unspecified)	40µM*
COCCN1C(=O)CS(=O)(=O)C12CCNCC2	i
Cc1cccc(OCC(=O)N2[C@H]3CC[C@@H]2c2cnc(-c4ccc(F)cc4)nc2C3)c1	i
CCNC(=O)NC[C@H]1C[C@@H]2CCN1C[C@@H]2c1cc(-c2ccc(OC)c(OC)c2)nn1C	i
COc1ccc(CC(=O)N2CC3(CCN(C)CC3)c3cc(OC)c(OCc4ccccc4)cc32)cc1	i
SMILES	KDM5B inhibitor
COc1cc2c(cc1CCc1ccccc1)N(C(=O)Cc1ccc3c(c1)OCO3)CC21CCN(C(C)=O)CC1	i
CCNC(=O)NC[C@H]1C[C@@H]2CCN1C[C@@H]2c1cc(-c2ccc(OC)c(OC)c2)nc(C)n1	18µM*
C=C[C@H]1CN2CC[C@H]1C[C@@H]2CNCc1ccc(-c2ccccc2)cc1	i
COc1cc2c(cc1CCc1ccccc1)N(C(=O)COc1ccccc1)CC21CCN(C(C)=O)CC1	i
COc1ccc(CNC[C@H]2C[C@@H]3CCN2C[C@@H]3c2cc(-c3cccs3)nn2C)cc1	i
COc1cncc(N2CC3CCC(C2)N3CC(F)(F)F)c1	i
C#C[C@H]1CN2CC[C@H]1C[C@@H]2COC(=O)Nc1ccc(OC(F)(F)F)cc1	i
Cc1ccc2c(c1)C(SCC(=O)Nc1ccccc1C(=O)O)c1ccccc1O2 (stereo unspecified)	i
CCOc1ccc(CNCCc2c[nH]c3ccccc23)cc1OC	i
O=C(c1ccccc1)N1C[C@@H]2C[C@H](C1)c1ccc(-c3cccc(C(F)(F)F)c3)c(=O)n1C2	25µM*
Cc1ccc(Cn2nc(C)c(C(=O)NCc3cc(Cl)c4c(c3)OCCCO4)c2C)cc1	i
NC(=O)C1=NO[C@@H]2CN(CC3CCCCC3)C[C@H]12	i
COc1cc(CN2CCN(C(=O)COc3ccccc3)CC2)cc(OC)c1O	i
CCCc1cc(C(=O)N2C[C@@H](c3ccc(F)cc3)[C@@H]3[C@H]2C2CCN3CC2)n[nH]1	i
O=C(c1cnccn1)N1C[C@@H]2C[C@H](C1)c1ccc(-c3cccc(C(F)(F)F)c3)c(=O)n1C2	18µM*
O=C1CSC(c2ccc(Cl)cc2)c2cn[nH]c2N1 (stereo unspecified)	i
COc1ccc(-c2coc3cc(OCC(=O)N4CCN(C)CC4)ccc3c2=O)cc1	i
O=c1ccc(-c2cccs2)c2n1C[C@H]1C[C@@H]2CN(S(=O)(=O)c2cccc(C(F)(F)F)c2)C1	i
COc1ccc(Oc2c(C)oc3cc(OCC(=O)N4CCN(C)CC4)ccc3c2=O)cc1	i
Cc1ccc2[nH]cc(CCN)c2c1	i
CCCCNC(=O)NC(=O)CCl	i
Cc1cc(C)cc(N2C(=O)NC(=O)C3(Cc4cc(C)ccc4N(C)C3)C2=O)c1 (stereo unspecified)	i
O=C(Nc1ccc(=O)n2c1[C@@H]1C[C@@H](CN(C(=O)c3ccc(F)cc3)C1)C2)C1CCCCC1	i
CC(C)CCN1CCC2(CNS(=O)(=O)c3cccnc3O2)C1 (stereo unspecified)	i
